Experimental data taken from PMC5540273 (PLoS ONE, 2017).

system: RIPK2; details: concentration: 1 μM,replicates: in singlicate; n = 1
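Further: KINOMEscan kinase panel screen.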

Structure (SMILES)	%Inh [%]
CC(C)c1nc(-c2cccc(NS(=O)(=O)c3ccccc3)c2)c(-c2ccnc(Nc3ccc4c(c3)CN(C)CC4)n2)s1 [GSK1649598]	98.7
C[C@@H](Oc1cc(-n2cnc3cc(-c4cnn(C)c4)ccc32)sc1C(N)=O)c1ccccc1Cl [GSK580432]	10
CCn1c(-c2nonc2N)nc2cncc(CNC3CCNCC3)c21.Cl [SB-747651]	5
CN1CCN(CCCNc2nccc(-c3c(-c4ccc(F)cc4)nn4cc(C(N)=O)ccc34)n2)CC1 [GW622475]	85
Cc1ccc(C(=O)Nc2ccc(Oc3ccc4nc(NC(=O)C5CC5)cn4c3)c(F)c2)c(=O)n1-c1ccccc1	12
CC(=O)Nc1ccc(-c2cc3ncnc(SCC(=O)O)c3s2)cc1	0
Cn1ccc2ncnc(Oc3ccc(NC(=O)Nc4ccnc(C(F)(F)F)c4)c(Cl)c3)c21	0
NC(=O)c1ccc(-c2cc3ncnc(SCC(=O)O)c3s2)cc1	18
CN(c1ccc2c(c1)nc(NCc1ccc(F)cc1)n2C)c1ccnc(Nc2ccc(CS(C)(=O)=O)cc2)n1.Cl [GW813244]	25
FC(F)(F)c1cc(Br)cc(Nc2nccc(-c3cnn4ncccc34)n2)c1 [GW810578]	69
Cn1ccc2ncnc(Oc3ccc(NC(=O)Nc4cccc(C(F)(F)F)c4)c(F)c3)c21	52
CCCC(=O)Nc1n[nH]c2ncccc12 [SB-601436]	0
CN(c1ccccc1CNc1nc(Nc2ccc3c(c2)CC(=O)N3)ncc1C(F)(F)F)S(C)(=O)=O	0
COC(=O)c1cccc(NC(=O)NC2CCN(c3ccnc(Nc4cc(OC)c(OC)c(OC)c4)n3)C2)c1 (centres unmarked) [GSK1379767]	24
Cc1n[nH]c2cc(Nc3ccnc(Nc4cccc(CN5CCOCC5)c4)n3)ccc12 [GW682569]	79
O=C(Nc1cccc(C(F)(F)F)c1)c1cccc(Oc2ccc3nccn3n2)c1	0
C[C@@H]1CNc2c(sc3ccc4nc(-c5ccc(O)cc5)ccc4c23)C(=O)N1	27
O=C(Nc1n[nH]c2cc(-c3ccco3)ccc12)C1CC1 [SB-737447]	0
Cn1cc(-c2cccc3c(N)c(C(N)=O)nnc23)cn1	3

Structure (SMILES)	%Inh [%]
OCCn1cc(-c2cnc3nnn(Cc4ccc5ncccc5c4)c3n2)cn1	0
Cl.c1ccc(Oc2ccc(Nc3ccnc4cc(-c5ccc(CN6CCNCC6)o5)ccc34)cc2)nc1 [GW567142]	95.5
CS(=O)c1ccc(-c2coc3ccc(-c4n[nH]c(=O)o4)cc23)cc1 (centres unmarked)	0
CS(=O)(=O)Nc1ccc(-c2ccnc3[nH]ccc23)cc1 [GSK993273]	18
COC(=O)Nc1nc2cc(Oc3ccc(NC(=O)Nc4cc(C(F)(F)F)ccc4Cl)cc3)ccc2[nH]1.Cl [GW697465]	43
O=C(Nc1ccc(Oc2ccc3nc(NC(=O)C4CC4)cn3n2)c(F)c1)c1cccn(-c2ccccc2)c1=O	4
CCNCC(Cc1ccccc1)NC(=O)c1cc(Br)c(-c2ccnc3[nH]ccc23)s1.Cl.Cl (centres unmarked) [GSK1383280]	0
Cc1ccn2nc(-c3ccc(F)cc3)c(-c3ccncc3)c2c1.Cl [GW457859]	41
C[C@@H]1CNc2c(sc3ccc4nc(-c5ccncc5)ccc4c23)C(=O)N1	0
Nc1nccc(-c2ccc3c(N)n[nH]c3c2)n1 [GSK1034945]	14
COC(=O)c1cccc(NC(=O)NC2CCN(c3ccnc(NCc4ccc(F)cc4)n3)CC2)c1 [GSK1379860]	0
CC(=O)Nc1nc2cnc(Nc3cc(NC(=O)c4cccc(CC(C)(C)C#N)c4)ccc3C)nc2s1	0
O=C1NCCc2[nH]c(-c3ccncc3)cc21	4
COc1cccc(CNC(=O)NC2CCN(c3ccnc(Nc4cc(OC)c(OC)c(OC)c4)n3)C2)c1 (centres unmarked) [GSK1379765]	0
NC(=O)Nc1sc(-c2ccc(F)cc2)cc1C(N)=O [GW789449]	0
CS(=O)(=O)c1cccc(CNc2nc(Nc3ccc4c(c3)[C@@H]3C[C@@H]4CNC3=O)ncc2C(F)(F)F)c1	0
O=c1[nH]cc(-c2ccc(O)cc2)c2sc(-c3ccncc3)cc12 [GSK1033723]	16
CC(C(=O)NC1CCN(c2ccnc(Nc3ccc(F)cc3)n2)C1)c1ccc(Cl)cc1 (centres unmarked) [GSK1379713]	0

system: RIPK4; details: concentration: 1 μM,replicates: in singlicate; n = 1

Structure (SMILES)	%Inh [%]
CC(C)c1nc(-c2cccc(NS(=O)(=O)c3ccccc3)c2)c(-c2ccnc(Nc3ccc4c(c3)CN(C)CC4)n2)s1 [GSK1649598]	36
C[C@@H](Oc1cc(-n2cnc3cc(-c4cnn(C)c4)ccc32)sc1C(N)=O)c1ccccc1Cl [GSK580432]	0
CCn1c(-c2nonc2N)nc2cncc(CNC3CCNCC3)c21.Cl [SB-747651]	19
CN1CCN(CCCNc2nccc(-c3c(-c4ccc(F)cc4)nn4cc(C(N)=O)ccc34)n2)CC1 [GW622475]	28
Cc1ccc(C(=O)Nc2ccc(Oc3ccc4nc(NC(=O)C5CC5)cn4c3)c(F)c2)c(=O)n1-c1ccccc1	0
CC(=O)Nc1ccc(-c2cc3ncnc(SCC(=O)O)c3s2)cc1	2
Cn1ccc2ncnc(Oc3ccc(NC(=O)Nc4ccnc(C(F)(F)F)c4)c(Cl)c3)c21	0
NC(=O)c1ccc(-c2cc3ncnc(SCC(=O)O)c3s2)cc1	3
CN(c1ccc2c(c1)nc(NCc1ccc(F)cc1)n2C)c1ccnc(Nc2ccc(CS(C)(=O)=O)cc2)n1.Cl [GW813244]	24
FC(F)(F)c1cc(Br)cc(Nc2nccc(-c3cnn4ncccc34)n2)c1 [GW810578]	20
Cn1ccc2ncnc(Oc3ccc(NC(=O)Nc4cccc(C(F)(F)F)c4)c(F)c3)c21	0
CCCC(=O)Nc1n[nH]c2ncccc12 [SB-601436]	0
CN(c1ccccc1CNc1nc(Nc2ccc3c(c2)CC(=O)N3)ncc1C(F)(F)F)S(C)(=O)=O	0
COC(=O)c1cccc(NC(=O)NC2CCN(c3ccnc(Nc4cc(OC)c(OC)c(OC)c4)n3)C2)c1 (centres unmarked) [GSK1379767]	26
Cc1n[nH]c2cc(Nc3ccnc(Nc4cccc(CN5CCOCC5)c4)n3)ccc12 [GW682569]	62
O=C(Nc1cccc(C(F)(F)F)c1)c1cccc(Oc2ccc3nccn3n2)c1	17
C[C@@H]1CNc2c(sc3ccc4nc(-c5ccc(O)cc5)ccc4c23)C(=O)N1	3
O=C(Nc1n[nH]c2cc(-c3ccco3)ccc12)C1CC1 [SB-737447]	36
Cn1cc(-c2cccc3c(N)c(C(N)=O)nnc23)cn1	37

Structure (SMILES)	%Inh [%]
OCCn1cc(-c2cnc3nnn(Cc4ccc5ncccc5c4)c3n2)cn1	0
Cl.c1ccc(Oc2ccc(Nc3ccnc4cc(-c5ccc(CN6CCNCC6)o5)ccc34)cc2)nc1 [GW567142]	0
CS(=O)c1ccc(-c2coc3ccc(-c4n[nH]c(=O)o4)cc23)cc1 (centres unmarked)	0
CS(=O)(=O)Nc1ccc(-c2ccnc3[nH]ccc23)cc1 [GSK993273]	30
COC(=O)Nc1nc2cc(Oc3ccc(NC(=O)Nc4cc(C(F)(F)F)ccc4Cl)cc3)ccc2[nH]1.Cl [GW697465]	1
O=C(Nc1ccc(Oc2ccc3nc(NC(=O)C4CC4)cn3n2)c(F)c1)c1cccn(-c2ccccc2)c1=O	0
CCNCC(Cc1ccccc1)NC(=O)c1cc(Br)c(-c2ccnc3[nH]ccc23)s1.Cl.Cl (centres unmarked) [GSK1383280]	20
Cc1ccn2nc(-c3ccc(F)cc3)c(-c3ccncc3)c2c1.Cl [GW457859]	6
C[C@@H]1CNc2c(sc3ccc4nc(-c5ccncc5)ccc4c23)C(=O)N1	0
Nc1nccc(-c2ccc3c(N)n[nH]c3c2)n1 [GSK1034945]	77
COC(=O)c1cccc(NC(=O)NC2CCN(c3ccnc(NCc4ccc(F)cc4)n3)CC2)c1 [GSK1379860]	5
CC(=O)Nc1nc2cnc(Nc3cc(NC(=O)c4cccc(CC(C)(C)C#N)c4)ccc3C)nc2s1	25
O=C1NCCc2[nH]c(-c3ccncc3)cc21	56
COc1cccc(CNC(=O)NC2CCN(c3ccnc(Nc4cc(OC)c(OC)c(OC)c4)n3)C2)c1 (centres unmarked) [GSK1379765]	40
NC(=O)Nc1sc(-c2ccc(F)cc2)cc1C(N)=O [GW789449]	79
CS(=O)(=O)c1cccc(CNc2nc(Nc3ccc4c(c3)[C@@H]3C[C@@H]4CNC3=O)ncc2C(F)(F)F)c1	77
O=c1[nH]cc(-c2ccc(O)cc2)c2sc(-c3ccncc3)cc12 [GSK1033723]	0
CC(C(=O)NC1CCN(c2ccnc(Nc3ccc(F)cc3)n2)C1)c1ccc(Cl)cc1 (centres unmarked) [GSK1379713]	0
